# Source: PubChem BioAssay (NCATS)
# Inconclusive results are not listed. The source made the active and inactive calls. Unless noted, the call rests on the fitted dose curve; in most records, active means well fitted curve in the direction sought with a large enough effect; inconclusive means small, poorly fitted or top-dose-only effect, or another doubt; inactive means no such curve, though single readings can be large; an effect the other way counts as inactive or inconclusive. Peptide text beside a SMILES is read from it.
# Columns and labels:
# [1] = Quantitative High-Throughput drug screen in 47 multiple myeloma cell lines against the NCATS MIPE library collection: OPM2_DSMZ cell viability assay (AID 1919872); further: nearly all actives have a fitted effect of over 30% in size; further: potency means the concentration at half of the fitted maximal effect
# Summary of the method: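 Viability readout: CellTiter-Glo luminescence following 5 min room-temperature incubation with reagent. Prior exposure: 48 h, 37C, humidified 5% CO2, 500 cells per well.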
# [2] = qHTS profiling for inhibitors of Plasmodium falciparum proliferation (AID 504749); further: potency means the concentration at half of the fitted maximal effect;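 on activity, negative = inhibition: 0% = DMSO vehicle and full inhibition = artemisinin control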; on all read-outs here: nearly all actives have a fitted effect of over 60% in size; conditions: P. falciparum in erythrocytes, SYBR Green DNA, 72 h; for activity, negative = inhibition: at 28.7 µM (top of the series)
# Summary of the method: (§1)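 Three-day growth assay of blood-stage parasites in erythrocytes (0.3% parasitemia, 2.5% hematocrit) at 37 C, 5% CO2, quantified by SYBR Green DNA staining after overnight detergent lysis.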
# 3D7 = experiment: as above; conditions: P. falciparum in erythrocytes, SYBR Green DNA, 72 h; series mostly up to 28.7 µM
# Summary of the method: as §1
# AA1029 = experiment: as above; conditions: P. falciparum in erythrocytes, SYBR Green DNA, 72 h; series mostly up to 28.7 µM
# Summary of the method: as §1
# AS120 = experiment: as above; conditions: P. falciparum in erythrocytes, SYBR Green DNA, 72 h; series mostly up to 28.7 µM
# Summary of the method: as §1
# [3] = Quantitative High-Throughput drug screen in 47 multiple myeloma cell lines against the NCATS MIPE library collection: KMS11_JCRBsus cell viability assay (AID 1919873); further: nearly all actives have a fitted effect of over 50% in size; further: potency means the concentration at half of the fitted maximal effect
# Summary of the method: (§2)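 Plated at 500 cells per well, myeloma lines received MIPE 4.0 compounds by pin tool. Following 48 h culture at 37 °C, CellTiter-Glo luminescence gave viability relative to DMSO and media-only controls.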
# 7G8 = experiment: qHTS profiling for inhibitors of Plasmodium falciparum proliferation (AID 504749); further: nearly all actives have a fitted effect of over 60% in size; further: potency means the concentration at half of the fitted maximal effect;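 on activity, negative = inhibition: 0% = DMSO vehicle and full inhibition = artemisinin control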; conditions: P. falciparum in erythrocytes, SYBR Green DNA, 72 h; series mostly up to 28.7 µM
# Summary of the method: as §1
# [4] = qHTS drug screen for cell cycle checkpoint inhibitors in PARPi-resistant BRCA-mutant ovarian cancer cell lines. (AID 1963452; calls by dose curve); conditions: PEO1/OlaR viability, CellTiter-Glo luminescence, 96 h, stronger effect = lower value
# Summary of the method: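 PEO1, PEO4 and PEO1/OlaR ovarian cancer cells, 600 per well, exposed 96 h at 37C to a dilution series. Viability read by CellTiter-Glo luminescence, normalized to DMSO and empty wells; activity summarized as Z-AUC.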
# [5] = Quantitative High-Throughput drug screen in 47 multiple myeloma cell lines against the NCATS MIPE library collection: KMS28BM_JCRB cell viability assay (AID 1919874); further: nearly all actives have a fitted effect of over 35% in size; further: potency means the concentration at half of the fitted maximal effect
# Summary of the method: as §2
# [6] = qHTS for identification of novel therapeutic agents for treatment of microphthalmiaassociated transcription factor (MiT) renal cell carcinoma (RCC) (AID 1963991); conditions: CellTiter-Glo, 48 h, stronger effect = lower value;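 further: curves scaled with 100% = DMSO viability and 0% = empty wells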
# Summary of the method: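 UOK109/UOK124/UOK145 (TFE3 fusions, three partners); 500 cells/well; MIPE v4.0, 1912 cpds, 11 conc.; 48 h, 37 C; CellTiter-Glo, 15 min RT; lum. Norm.: DMSO 100%, empty 0%.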
# [7] = measured here: PEO1 parental Z-AUC
# [8] = TFE3-RCC UOK109 viability, measured here: UOK109 Z-AUC
# [9] = TFE3-RCC viability, measured here: UOK124 Z-AUC
# [10] = TFE3-RCC viability, measured here: UOK145 Z-AUC
structure (smiles),measurement,setting,value
Cc1cc(=O)c2c(O)c3c(O)cc(=O)c4c3c3c(cc(O)c1c23)C(C)(C)C=4O,Potency,[1],13.2 µM (active)
same,Potency,[2]; parasite line A,2.51 µM (active)
same,Potency,[2]; parasite line B,1 µM (active)
same,Potency,3D7,1.58 µM (active)
same,Potency,AA1029,1.78 µM (active)
same,Potency,AS120,1.78 µM (active)
Clc1ccc(C(Cn2ccnc2)OCc2ccsc2Cl)c(Cl)c1 (configuration not stated),Potency,[3],13.2 µM (active)
same,Potency,[2]; parasite line A,2.82 µM (active)
same,Potency,[2]; parasite line B,2.82 µM (active)
same,Potency,3D7,2.51 µM (active)
same,Potency,7G8,0.447 µM (active)
same,Potency,AA1029,7.94 µM (active)
same,Potency,AS120,1.12 µM (active)
COC(=O)[C@H](Cc1ccccc1)NC(=O)[C@@H](N)CC(=O)O (H-Asp-Phe-OMe),Potency,[1],inactive
same,Z-AUC,[4],0.187 (inactive)
same,Z-AUC,[4]; [7],0.0667
same,Z-AUC,[4]; measured here: PEO4 Z-AUC,0.437
same,"activity, negative = inhibition",[2]; parasite line A,5.55% (inactive)
same,"activity, negative = inhibition",[2]; parasite line B,9.71% (inactive)
same,Potency,3D7,inactive
same,Potency,7G8,inactive
same,Potency,AA1029,inactive
same,Potency,AS120,inactive
Clc1ccc(C(Cn2ccnc2)OCc2ccc(Sc3ccccc3)cc2)c(Cl)c1 (configuration not stated),Potency,[5],20.9 µM (active)
same,Z-AUC,[4],-1.08 (inactive)
same,Z-AUC,[4]; [7],-0.535
same,Z-AUC,[4]; measured here: PEO4 Z-AUC,-0.326
COc1c(O)cc2c(c1O)[C@@H]1O[C@H](CO)[C@@H](O)[C@H](O)[C@H]1OC2=O,Potency,[3],inactive
same,Potency,[5],inactive
same,z-score,[6]; [8],0.427
same,z-score,[6]; [9],0.313
same,z-score,[6]; [10],-0.262
Cc1cc(C2CCCCC2)n(O)c(=O)c1,Potency,[3],5.26 µM (active)
same,Z-AUC,[4],0.662 (inactive)
same,Z-AUC,[4]; [7],0.159
same,Z-AUC,[4]; measured here: PEO4 Z-AUC,-0.0703
same,Potency,[2]; parasite line B,3.55 µM (active)
same,Potency,7G8,3.16 µM (active)
same,Potency,AS120,3.55 µM (active)
CN(C)c1ccc2nc3ccc(=[N+](C)C)cc-3sc2c1,Potency,[3],2.64 µM (active)
same,Potency,[5],2.96 µM (active)
same,Z-AUC,[4],-0.652 (inactive)
same,Z-AUC,[4]; [7],-0.738
same,Z-AUC,[4]; measured here: PEO4 Z-AUC,-0.606
same,Potency,[2]; parasite line A,0.0447 µM (active)
same,Potency,[2]; parasite line B,0.0631 µM (active)
same,Potency,3D7,0.0398 µM (active)
same,Potency,7G8,0.0028 µM (active)
same,Potency,AA1029,0.0794 µM (active)
same,Potency,AS120,0.0631 µM (active)
CCN(CC)CCOc1ccc(Cc2ccccc2)cc1,Potency,[1],inactive
same,Z-AUC,[4],1.12 (inactive)
same,Z-AUC,[4]; [7],0.729
same,Z-AUC,[4]; measured here: PEO4 Z-AUC,0.289
same,"activity, negative = inhibition",[2]; parasite line A,8.39% (inactive)
same,"activity, negative = inhibition",[2]; parasite line B,6.88% (inactive)
same,Potency,3D7,inactive
same,Potency,7G8,12.6 µM (active)
same,Potency,AA1029,inactive
same,Potency,AS120,inactive
CCc1nc(N)nc(N)c1-c1ccc(Cl)cc1,Potency,[3],16.6 µM (active)
same,Potency,[5],inactive
same,Z-AUC,[4],-0.192 (inactive)
same,Z-AUC,[4]; [7],-0.422
same,Z-AUC,[4]; measured here: PEO4 Z-AUC,-0.843
same,Potency,[2]; parasite line A,0.0501 µM (active)
same,Potency,[2]; parasite line B,3.16 µM (active)
same,Potency,3D7,0.0794 µM (active)
same,Potency,7G8,10 µM (active)
same,Potency,AA1029,inactive
O=C(NOCC1CC1)c1ccc(F)c(F)c1Nc1ccc(I)cc1Cl,Potency,[3],20.9 µM (active)
same,Potency,[5],26.4 µM (active)
same,Z-AUC,[4],0.682 (inactive)
same,Z-AUC,[4]; [7],-0.295
same,Z-AUC,[4]; measured here: PEO4 Z-AUC,0.149
COc1cc(Nc2c(C#N)cnc3cc(OCCCN4CCN(C)CC4)c(OC)cc23)c(Cl)cc1Cl,Potency,[3],18.7 µM (active)
same,Potency,[5],18.7 µM (active)
same,Z-AUC,[4],0.106 (inactive)
same,Z-AUC,[4]; [7],0.26
same,Z-AUC,[4]; measured here: PEO4 Z-AUC,0.9
Cc1ccc(S(=O)(=O)NC(=O)NN2CC3CCCC3C2)cc1 (configuration not stated),Potency,[3],16.6 µM (active)
same,Potency,[5],18.7 µM (active)
same,Z-AUC,[4],1.31 (inactive)
same,Z-AUC,[4]; [7],0.956
same,Z-AUC,[4]; measured here: PEO4 Z-AUC,1.09
S=c1nc[nH]c2nc[nH]c12,Potency,[5],1.18 µM (active)
same,Z-AUC,[4],-0.8 (inactive)
same,Z-AUC,[4]; [7],-0.506
same,Z-AUC,[4]; measured here: PEO4 Z-AUC,-0.594
NS(=O)(=O)c1cc(C(=O)O)c(NCc2ccco2)cc1Cl,Potency,[1],inactive
same,z-score,[6]; [8],-0.035
same,z-score,[6]; [9],-0.245
same,z-score,[6]; [10],0.387
Nc1nc(N)c(N=O)c(OCC2CCCCC2)n1,Potency,[3],6.62 µM (active)
same,Potency,[5],16.6 µM (active)
same,Z-AUC,[4],-0.0306 (inactive)
same,Z-AUC,[4]; [7],0.757
same,Z-AUC,[4]; measured here: PEO4 Z-AUC,0.22
Cc1ccc(Nc2nccc(N(C)c3ccc4c(C)n(C)nc4c3)n2)cc1S(N)(=O)=O,Potency,[5],inactive
same,Z-AUC,[4],1.07 (inactive)
same,Z-AUC,[4]; [7],0.627
same,Z-AUC,[4]; measured here: PEO4 Z-AUC,0.955
